Measurements: PubChem BioAssay (EPA / NIEHS)
Results filed as inconclusive are left out. Calls of active or inactive are those of the source. The calls were made as follows, unless noted: active = hit-call score of the fitted dose curve at least 0.9, where 1 is the maximum; inconclusive = response in the unintended direction; inactive = score below 0.9.

Experiments:
[1] = Tanguay_ZF_120hpf_PE_legacy: (Legacy) Oregon State University Tanguay Lab 120 Hour Post-fertilization zebrafish Assay for Pericardial Edema (AID 2283640);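 as to AC50: potency for increased incidence of pericardial edema versus DMSO baseline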
Procedure, shortened: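 Tropical 5D wild-type zebrafish embryos were statically exposed until 120 hpf at 28C, with 0.64% DMSO final. Pericardial edema was scored by brightfield as present or absent; endpoints were not scored in dead embryos.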

[2] = Tanguay_ZF_120hpf_BRAI_legacy: (Legacy) Oregon State University Tanguay Lab 120 Hour Post-fertilization zebrafish Assay for Brain Malformation (AID 2283641)
Procedure, shortened: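 Tropical 5D wild-type zebrafish embryos exposed statically until 120 hpf at 28C, 0.64% DMSO final, sealed and dark. Brain malformation scored present/absent by brightfield at 120 hpf; dead embryos excluded. Trimethyltin chloride 5uM positive control.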

[3] = Tanguay_ZF_120hpf_SOMI_legacy: (Legacy) Oregon State University Tanguay Lab 120 Hour Post-fertilization zebrafish Assay for Somite Malformation (AID 2283647)
Procedure, shortened: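 Dechorionated Tropical 5D wild-type zebrafish embryos, one per well from 6 hpf, statically exposed at 28C to 120 hpf in 0.64% DMSO; somite malformation scored present/absent by brightfield; trimethyltin 5 uM positive control; dead embryos not scored.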

[4] = Tanguay_ZF_120hpf_PFIN_legacy: (Legacy) Oregon State University Tanguay Lab 120 Hour Post-fertilization zebrafish Assay for Pectoral Fin Malformation (AID 2283648);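 also: each larva judged yes or no for fin defect by brightfield with dead larvae skipped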
Procedure, shortened: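 Scoring of pectoral fin malformation was binary, made at 120 hpf on larvae exposed statically from 6 hpf after enzymatic chorion removal. Activity was fitted upward relative to DMSO controls at 0.64% (vol/vol).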

[5] = Tanguay_ZF_120hpf_CFIN_legacy: (Legacy) Oregon State University Tanguay Lab 120 Hour Post-fertilization zebrafish Assay for Caudal Fin Malformation (AID 2283649)
Procedure, shortened: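 Dechorionated Tropical 5D wild-type embryos, one per well from 6 hpf, static exposure to 120 hpf at 28C in 0.64% DMSO. Caudal fin malformation scored by brightfield as present/absent; not scored in dead embryos.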

[6] = Tanguay_ZF_120hpf_PIG_legacy: (Legacy) Oregon State University Tanguay Lab 120 Hour Post-fertilization zebrafish Assay for Pigmentation Malformation (AID 2283650)
Procedure, shortened: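 Endpoint is incidence of abnormal pigmentation at 120 hpf in dechorionated 5D zebrafish exposed singly from 6 hpf at 28C, DMSO vehicle at 0.64%. Embryos dying by 24 or 120 hpf are excluded from scoring.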

[7] = Tanguay_ZF_120hpf_SWIM_legacy: (Legacy) Oregon State University Tanguay Lab 120 Hour Post-fertilization zebrafish Assay for Swim Bladder Malformation (AID 2283654);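 also: swim bladder malformation in each larva scored yes or no under brightfield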
Procedure, shortened: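 Static waterborne exposure of single dechorionated Tropical 5D zebrafish embryos, 6–120 hpf, 28C, 0.64% DMSO final. Read-out: swim bladder malformation, present/absent, relative to DMSO negative control; trimethyltin chloride 5uM served as positive control.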

[8] = Tanguay_ZF_120hpf_TRUN_legacy: (Legacy) Oregon State University Tanguay Lab 120 Hour Post-fertilization zebrafish Assay for Truncated Body (AID 2283655)
Procedure, shortened: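 Dechorionated Tropical 5D wild-type embryos placed singly from 6 hpf and statically exposed to 120 hpf at 28C, final DMSO 0.64%. Truncated body scored as present/absent by brightfield; not scored in dead embryos.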

[9] = Tanguay_ZF_120hpf_NC_legacy: (Legacy) Oregon State University Tanguay Lab 120 Hour Post-fertilization zebrafish Assay for Notochord and Tail Malformation (AID 2283656)
Procedure, shortened: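 Binary scoring of notochord distortion by brightfield microscopy; embryos dying were not scored. Wild-type Tropical 5D embryos, chorion removed, exposed singly and statically from 6 to 120 hpf, 28C, sealed, 0.64% DMSO.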

[10] = Tanguay_ZF_120hpf_TR_legacy: (Legacy) Oregon State University Tanguay Lab 120 Hour Post-fertilization zebrafish Assay for Touch Response (AID 2283667)
Procedure, shortened: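 Readout is presence or absence of touch response in 120 hpf zebrafish larvae, assessed by brightfield observation after continuous static exposure at 28C. Final vehicle was 0.64% (vol/vol) DMSO.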

[11] = Tanguay_ZF_120hpf_CIRC_legacy: (Legacy) Oregon State University Tanguay Lab 120 Hour Post-fertilization zebrafish Assay for Circulatory Malformation (AID 2283651)
Procedure, shortened: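 Embryos are dechorionated at 4 hpf, plated one per well at 6 hpf, then held under static exposure at 28C until 120 hpf. Malformations are recorded as binary calls; mortality excludes other endpoints.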

[12] = STM_H9_OrnithineISnorm_perc: Stemina devTOX quickPredict H9 human embryonic stem cell (hESC)-based Assay for Ornithine (ORN) Metabolite Biomarker, Normalized (AID 2283712; active = hit-call score of the fitted dose curve at least 0.9, where 1 is the maximum; inactive = score below 0.9;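 also: ornithine released into spent medium during last day measured by mass spectrometry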)
Procedure, shortened: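 Ornithine secreted by H9 hESCs after 72h compound treatment (daily media/compound renewal) was quantified in final-day media by UPLC-HRMS. Values are isotope-standard-normalized, expressed relative to 0.1% DMSO, fitted in positive direction.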

[13] = read-out: solute carrier (SLC22A6), SLC22A6 (gene 9356); test: LTEA_HepaRG_SLC22A6: Life Technologies and Expression Analysis (LTEA) Assay for solute carrier (SLC22A6) using HepaRG (AID 2283653; active = hit-call score of the fitted dose curve at least 0.9, where 1 is the maximum; inactive = score below 0.9); details: mRNA level, 48 h; actives raise or lower the signal
Procedure, shortened: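 Differentiated HepaRG cells exposed 48 h in serum-free induction medium to 8 half-log concentrations, top 100 uM, in 0.5% DMSO; SLC22A6 mRNA by Fluidigm qRT-PCR normalized to ACTB, GAPDH, POLR2A, fitted bidirectionally versus DMSO.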

[14] = read-out: solute carrier (SLC10A1), SLC10A1 (gene 6554); test: LTEA_HepaRG_SLC10A1: Life Technologies and Expression Analysis (LTEA) Assay for solute carrier (SLC10A1) using HepaRG (AID 2283657; active = hit-call score of the fitted dose curve at least 0.9, where 1 is the maximum; inactive = score below 0.9); details: mRNA level, 48 h; actives raise or lower the signal
Procedure, shortened: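 Cryopreserved HepaRG cells are thawed, plated and cultured 48 h; medium is then switched to serum-free induction medium and chemicals added (8 points, max 100 uM, 0.5% DMSO). After 48 h, RNA is isolated and SLC10A1 quantified by qRT-PCR.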

[15] = read-out: matrix metalloproteinase-1 (MMP1), MMP1 (gene 4312); test: LTEA_HepaRG_MMP1: Life Technologies and Expression Analysis (LTEA) Assay for matrix metalloproteinase-1 (MMP1) using HepaRG (AID 2283658; active = hit-call score of the fitted dose curve at least 0.9, where 1 is the maximum; inactive = score below 0.9); details: mRNA level, 48 h; actives raise or lower the signal
Procedure, shortened: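 Differentiated human HepaRG cells, 48 h post-plating in serum-free induction medium, were exposed 48 h to eight half-log concentrations topping at 100 uM in 0.5% DMSO, duplicate. MMP1 mRNA measured by Fluidigm TaqMan qRT-PCR, normalized to ACTB, GAPDH, POLR2A; bidirectional fits versus DMSO.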

[16] = read-out: Cytochrome P450 (CYP24A1_1), CYP24A1 (gene 1591); test: LTEA_HepaRG_CYP24A1_1: Life Technologies and Expression Analysis (LTEA) Assay for Cytochrome P450 (CYP24A1_1) using HepaRG (AID 2283671; active = hit-call score of the fitted dose curve at least 0.9, where 1 is the maximum; inactive = score below 0.9); details: mRNA level, 48 h; actives raise or lower the signal
Procedure, shortened: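 Cultures of human HepaRG were treated in duplicate for 48 h (0.5% DMSO vehicle, highest dose 100 uM). CYP24A1 mRNA by qRT-PCR, normalized to ACTB, GAPDH, POLR2A.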

[17] = CCTE_Padilla_ZF_144hpf_TERATOSCORE: (Legacy) CCTE's 144 Hour Post-fertilization zebrafish Assay Teratoscore, Padilla Lab (AID 2283679; active = hit-call score of the fitted dose curve at least 0.9, where 1 is the maximum; inactive = score below 0.9;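 as to AC50: zebrafish embryos with chorions exposed by immersion from 6-8 hpf to 5 dpf with daily renewal; teratogenicity score from eye scoring of death hatching and malformations at 144 hpf; higher score means more developmental defects relative to DMSO baseline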)
Procedure, shortened: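 Larvae scored by eye at 144 hpf for death, hatching and malformations after a day in clean Hanks'. Before that, daily-renewed exposure at 80 uM (0.4% DMSO, 26C) from roughly 6-8 hpf through 5 dpf, 4 embryos per chemical.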

[18] = test system: Thyroperoxidase (TPO), gene 54314; test: CCTE_Simmons_AUR_rTPO: CCTE's Amplex UltraRed Assay for Thyroperoxidase (TPO) Inhibition, Simmons Lab (AID 2283662);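 as to AC50: potency for loss of signal meaning inhibition of peroxidase activity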
Procedure, shortened: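 Rat thyroid microsomes (5 ug protein) with 25 uM Amplex UltraRed and 300 uM H2O2 in 200 mM phosphate buffer, 30 min at 37C in dark; fluorescence 544/590 nm. Eight concentrations, 5 nM–87.5 uM final, 0.5% DMSO, triplicate biological replicates.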

[19] = CCTE_Simmons_CellTiterGLO_HEK293T: Viability Assessment in CCTE's Assays for Thyroperoxidase (TPO) Inhibition, Simmons Lab (AID 2283665);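 as to AC50: cells exposed to compound for 24 h before readout; actives reduce ATP signal below DMSO vehicle meaning cytotoxicity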
Procedure, shortened: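 Cells were seeded overnight, then exposed to an eight-point series up to 87.5 uM final for 24 hours. CellTiter-Glo reagent was added and luminescence read after 20 min, giving ATP-based viability versus DMSO.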

[20] = read-out: kallikrein-3 (KLK3), KLK3 (gene 354); test: LTEA_HepaRG_KLK3: Life Technologies and Expression Analysis (LTEA) Assay for kallikrein-3 (KLK3) using HepaRG (AID 2283652; active = hit-call score of the fitted dose curve at least 0.9, where 1 is the maximum; inactive = score below 0.9); details: mRNA level, 48 h; actives raise or lower the signal
Procedure, shortened: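 KLK3 transcript levels were measured by TaqMan qRT-PCR with normalisation to three housekeeping genes. HepaRG cultures received chemicals for 48 h at up to 100 uM (half-log, 8 points, 0.5% DMSO vehicle), fitted in both directions against DMSO.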

Measured: AC50

C[Si]1(C)O[Si](C)(C)O[Si](C)(C)O[Si](C)(C)O1
inactive: [1] | [2] | [3] | [4] | [5] | [6] | [7] | [8] | [9] | [10]

CCCCc1ccc2c(n1)[C@@H](c1ccc(OC)cc1C[C@H](C)C(=O)O)[C@H](C(=O)O)[C@H]2c1ccc2c(c1)OCO2
inactive: [1] | [2] | [3] | [4] | [5] | [6] | [11] | [7] | [8] | [9] | [12]

COCCOC[C@H](CC1(C(=O)NC2CCC(C(=O)O)CC2)CCCC1)C(=O)Oc1ccc2c(c1)CCC2 (stereo partly specified)
inactive: [1] | [2] | [3] | [4] | [5] | [6] | [11] | [7] | [8] | [9] | [10]

Cc1cccc(Nc2cc(Cl)nc(SCC(=O)O)n2)c1C
not listed: [13] | [14] | [15] | [16] | [17] | [18] | [19] | [20]
inactive: all other assays above

CCCCCCCC=O
inactive: [1] | [2] | [3] | [4] | [5] | [6] | [11] | [7] | [8] | [9] | [10]

COc1cc(C=O)ccc1O
inactive: [3] | [5] | [13] | [9] | [14] | [15] | [16]
active: [1] 37.6 µM | [2] 44.7 µM | [4] 42.8 µM | [6] 45.9 µM | [8] 50 µM | [17] 11.8 µM

CCCCC(CC)COC(=O)CC(C(=O)OCC(CC)CCCC)S(=O)(=O)O (stereo unspecified)
active: [18] 43.8 µM | [19] 15.8 µM
not listed: [13] | [14] | [15] | [16] | [17] | [20]
inactive: all other assays above

CCNc1cccc(C)c1
active: [18] 12.1 µM
not listed: [9] | [12] | [13] | [14] | [15] | [16] | [17] | [20]
inactive: all other assays above

O=C(O)CCCCC(=O)O
inactive: [1] | [2] | [3] | [4] | [5] | [6] | [7] | [8] | [9] | [10]

CN1CCCC1=O
not listed: [11] | [12] | [17] | [18]
inactive: all other assays above

CC(=O)OC/C=C(\C)CCC=C(C)C
active: [19] 24.6 µM | [17] 52.8 µM
not listed: [8] | [11] | [12]
inactive: all other assays above

CCCCN(CCCC)CCCC
not listed: [7] | [12] | [17] | [18] | [19] | [20]
inactive: all other assays above

CCCCCCCCCCC
not listed: [12] | [17] | [18] | [19]
inactive: all other assays above

O=C(N[C@@H](Cc1ccccc1)[C@@H](O)C(=O)N1C[C@@H](O)[C@@H](O)C1)c1cc2cc(Cl)ccc2[nH]1
inactive: [1] | [2] | [3] | [4] | [5] | [6] | [7] | [8] | [9] | [10]

CCOc1ccc2c(c1)C(C)=CC(C)(C)N2
active: [18] 1.48 µM | [19] 48.8 µM | [17] 57.7 µM
not listed: [11] | [13] | [14] | [15] | [16] | [20]
inactive: all other assays above

COC(=O)c1ccc(O)cc1
active: [12] 0.091 µM
not listed: [13] | [14] | [15] | [16] | [18] | [19] | [20]
inactive: all other assays above

Cc1nc(-c2ccc3c(c2)CCN(CCC2CCC(NC(=O)/C=C/c4ccc(F)cc4)CC2)CC3)no1 (stereo unspecified)
not listed: [13] | [14] | [15] | [16] | [17] | [18] | [19] | [20]
inactive: all other assays above

NCCO
inactive: [1] | [2] | [3] | [4] | [5] | [6] | [11] | [8] | [9] | [10]
